This is a sample that favours compounds with a hit; in the whole collection about 10% have one here.
Luciferase inh: inhibitors of firefly (Photinus pyralis) luciferase; purified P. pyralis luciferase, luminescence, biochemical; P08659; 76,000 compounds, 2.5% hits; Potency, µM (titrated, usually from 115 µM), hits mostly inhibitors; note: nearly all actives have a fitted effect of over 65% in size
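Cell-free enzyme assay, 10nM P. pyralis luciferase, luciferin and ATP each at 10uM. Inhibition profiled over a 6-point titration, read as luminescence.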
GPT2 inh: GPT2 alanine aminotransferase inhibition | Recombinant GPT2, coupled pyruvate oxidase/HRP Amplex Red fluorescence | Potency, µM (series often up to 57.7 µM), for the others: top-dose activity change, negative = inhibition, hits mostly inhibitors | Q8TD30 | 100,000 compounds, 0.25% hits | AID 1671188; note: nearly all actives have a fitted effect of over 60% in size
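Fluorescence of coupled pyruvate oxidase/HRP/Amplex Red system (50uM Amplex, 30 min, dark) reports pyruvate formed by GPT2. Enzyme reaction: 10ng/uL GPT2, 2mM L-alanine, 250uM a-KG, 30 min room temperature, pH 7.5; 50uM AOA control.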
HEK293 tox: kills HEK 293 cells. 94,000 compounds, 6.6% hits. Potency, µM (titrated, usually from 115 µM), inactives show at the top dose activity change, negative = cytotoxicity, hits mostly inhibitors. HEK 293 viability, ATP luminescence (CellTiter-Glo), 48-72 h; note: nearly all actives have a fitted effect of over 60% in size
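Pintool-delivered compounds were incubated with HEK 293 cells (250 cells/well) at 37 degree Celsius for 48 or 72 hr. ATP-dependent luminescence (CellTiter-Glo) then reported remaining viable cells.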
NPR1 antag: antagonists of human natriuretic peptide receptor Npr1; Potency, µM (titrated, usually from 46.3 µM), inactives show at the top dose activity change, negative = inhibition, actives largely listed as inhibitors; P16066; AID 1347048; 76,000 compounds, 1.6% hits; HEK293 hNpr1 GloSensor cGMP, ANP-stimulated luminescence; calls by dose curve; note: nearly all actives have a fitted effect of over 60% in size
Target sequence (P16066 whole entry, looked up): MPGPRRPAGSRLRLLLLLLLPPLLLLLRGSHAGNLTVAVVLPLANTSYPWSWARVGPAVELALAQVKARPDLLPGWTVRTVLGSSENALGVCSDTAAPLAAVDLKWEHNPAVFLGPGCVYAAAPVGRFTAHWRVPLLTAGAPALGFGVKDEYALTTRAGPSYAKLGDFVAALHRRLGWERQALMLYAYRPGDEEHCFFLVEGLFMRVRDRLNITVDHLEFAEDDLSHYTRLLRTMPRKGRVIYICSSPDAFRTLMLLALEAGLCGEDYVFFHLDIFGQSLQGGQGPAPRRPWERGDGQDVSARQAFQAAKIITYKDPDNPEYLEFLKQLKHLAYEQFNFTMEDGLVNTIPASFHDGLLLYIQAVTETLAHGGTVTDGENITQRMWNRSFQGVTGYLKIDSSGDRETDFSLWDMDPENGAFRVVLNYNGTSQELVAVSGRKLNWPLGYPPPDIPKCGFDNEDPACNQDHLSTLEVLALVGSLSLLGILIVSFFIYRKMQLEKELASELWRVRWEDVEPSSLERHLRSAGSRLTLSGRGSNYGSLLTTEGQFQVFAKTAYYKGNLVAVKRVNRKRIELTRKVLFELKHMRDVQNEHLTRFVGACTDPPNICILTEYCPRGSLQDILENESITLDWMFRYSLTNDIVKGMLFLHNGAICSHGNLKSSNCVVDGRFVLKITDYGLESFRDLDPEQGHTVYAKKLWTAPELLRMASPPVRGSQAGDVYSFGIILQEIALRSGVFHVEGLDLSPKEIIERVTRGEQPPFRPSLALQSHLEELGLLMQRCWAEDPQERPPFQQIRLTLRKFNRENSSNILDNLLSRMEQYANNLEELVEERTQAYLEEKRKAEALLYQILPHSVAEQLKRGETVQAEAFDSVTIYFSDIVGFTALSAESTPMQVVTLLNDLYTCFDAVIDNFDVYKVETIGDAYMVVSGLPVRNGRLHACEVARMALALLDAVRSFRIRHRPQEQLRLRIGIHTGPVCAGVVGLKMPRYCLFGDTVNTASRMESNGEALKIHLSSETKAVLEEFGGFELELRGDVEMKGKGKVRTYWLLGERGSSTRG
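Compound pre-incubated 30 min at room temperature on GloSensor-loaded HEK293 cells stably carrying hNpr1 and the pGS-40F cGMP biosensor. Stimulation uses hNppA at 0.1 nM final; luminescence is taken at baseline and 20 min post-agonist.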
3T3 cytotox: cytotoxic compounds in NIH 3T3 cells. 94,000 compounds, 4.3% hits. NIH 3T3 viability, CellTiter-Glo ATP luminescence, 48-72 h. AID 1345082. Potency, µM (series often up to 96.7 µM), for inactives: top-dose activity change, negative = cytotoxicity, usual class: inhibitors; note: nearly all actives have a fitted effect of over 55% in size
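Cytotoxicity is measured as loss of cellular ATP: NIH 3T3 cells (400/well) are exposed to compound for 48 or 72 hr at 37 °C, then CellTiter-Glo luminescence is imaged after 10 min at room temperature.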
* marks the source's active call; other numbers are inactive results; i = inactive; ? = inconclusive; . = not tested or not shown; [ ] = remark or other dose. Unless noted, calls come from the whole dose curve; as a rule, active = well fitted curve in the direction sought with a large enough effect; inconclusive = small, poorly fitted or top-dose-only effect, or another doubt; inactive = no such curve, though single readings can be large; an effect the other way counts as inactive or inconclusive. % is set by controls: 0 for no effect and ±100 for the full control effect; potency is the fitted concentration of half-maximal effect.

SMILES	Luciferase inh	GPT2 inh	HEK293 tox	NPR1 antag	3T3 cytotox
COC(=O)[C@@H]1Cc2c([nH]c3ccccc23)[C@H]2C[C@@H](NCCNC(C)=O)C[C@@H](c3ccc(C(C)C)cc3)N21	i	-2%	13µM*	-25%	28µM*
CCn1cc(S(=O)(=O)NCCc2ncc(C)n2C2CC2)cn1	i	-33%	-12%	6%	-18%
O=C(Nc1ccc2c(c1)CN(Cc1ccc(Cl)cc1)C(=O)CO2)c1ccc(F)cc1F	i	i	79µM*	-27%	?
CN(Cc1ccccc1)Cc1cn([C@H]2CO[C@H]3[C@@H]2OC[C@@H]3NS(=O)(=O)c2cccc3cccnc23)nn1	i	4.5µM*	-17%	-1%	-26%
CC1(C(=O)NC2CC2)CCc2cnc(Nc3ccccc3)nc21 (configuration not stated)	i	i	40µM*	?	28µM*
CCNC(=O)c1coc(COc2ccc3c(c2)C(c2cccc(F)c2)N(C(=O)C(C)C)CC3)n1 (configuration not stated)	i	-7%	40µM*	-10%	?
Cn1cc(CN2C[C@@H]3C[C@H](C2)c2ccc(NS(=O)(=O)c4cccc(F)c4)c(=O)n2C3)c2ccccc21	i	i	32µM*	-23%	13µM*
O=C(NC1CCCCC1)C1CCc2nnc(CN[S+](=O)([O-])c3ccccc3Cl)n21 (configuration not stated)	.	5%	2%	.	-16%
Cn1nc(-c2ccncc2)cc1NC(=O)c1ccccc1Cl	.	i	?	.	?
COc1ccc(CCN2CC(NCc3ccc4c(c3)OCCO4)CC2=O)cc1 (configuration not stated)	i	-1%	i	-5%	-25%
O=C([C@@H]1C[C@H](c2ccc(F)cc2)N(Cc2ccccc2Cl)C1)N1CC(O)C1	i	-8%[88.5 µM]	71µM*	-13%[70.6 µM]	89µM*
CC(=O)NC[C@H]1OC[C@@H](NC2CCC(F)(F)CC2)[C@@H]1O	i	4%[88.5 µM]	-8%[230 µM]	7%[70.6 µM]	0%[230 µM]
Cc1nc2c(c(-c3ccc(O)cc3)n1)CN(Cc1ccc(C(F)(F)F)cc1)CCC2	i	-6%	32µM*	?	?
CC(N)(Cc1ccc(O)c(O)c1)C(=O)O (configuration not stated)	.	8.9µM*	.	.	.
O=C1Nc2ccccc2C12CCN(Cc1cccc3ccccc13)C2 (configuration not stated)	.	-2%	79µM*	.	79µM*
O=C(c1nccc2ccccc12)N1CCC2(CC1)CC(CCOCc1ccccc1)CCO2 (configuration not stated)	.	-11%	?	.	?
CCN1c2cc(C(=O)Nc3cccc(C(F)(F)F)c3)ccc2C(=O)N2CCCCC21 (configuration not stated)	i	-9%	28µM*	0%	?
CN(C)c1ccc(C(=O)N2CCC(n3cc(-c4nc(-c5ccccc5)no4)nn3)C2)cc1 (configuration not stated)	?	i	45µM*	0%	?
O=C(NCC1CC1)c1cn(C2CN(C(=O)NC3CCCCC3)C2)nn1	i	i	-10%	-7%	-7%
CCN(Cc1ccncc1)C(=O)c1cc(CN2CCC(Cc3ccccc3)CC2)on1	i	i	?	?	?
O=C(NCCn1ccn2nc(-c3ccc(F)cc3)cc2c1=O)c1cccc2[nH]ccc12	i	4%	i	-13%	i
COCCCNC(=O)C1CCN(C(=O)c2nnn3c2COC(c2ccc(C)cc2)C3)CC1 (configuration not stated)	40µM*	i	-5%	-2%	i
COCc1nc2nc(-c3ccccc3)c(-c3ccc(N4CCN(C)CC4)nc3)cc2n1C	?	-26%[88.5 µM]	?	14µM*	?
CCc1cccc(NC(=O)N2CCCC(c3noc(COc4ccccc4)n3)C2)c1 (configuration not stated)	i	-3%	?	?	32µM*
Cc1nonc1CC(=O)N1C[C@@H](NS(=O)(=O)N(C)C)[C@H](C(C)C)C1	i	-7%	-20%	-3%	-9%
COCc1nc2nc(-c3ccccc3)c(-c3ccc([S+](C)(=O)[O-])cc3)cc2n1C	i	-2%[88.5 µM]	i	.	89µM*
CCC1Oc2ccc(NC(=O)c3ccccc3F)cc2CN(CCc2ccc(OC)c(OC)c2)C1=O (configuration not stated)	i	i	?	-1%	40µM*
CCOC(=O)C1CCN(C(=O)c2cn3cc(-c4ccc(OC)cc4)sc3n2)CC1	.	i	?	.	?
Cc1ccc(C(=O)N(C)Cc2ccc(-c3ccccc3)cc2)cc1	i	i	89µM*	-12%[70.6 µM]	?

Assay outcomes as filed in PubChem.
